Screening results: PubChem BioAssay, National Center for Advancing Translational Sciences (NCATS)
CtBP-E1A blk = qHTS Assay for Inhibitors of the CtBP/E1A Interaction. AlphaScreen GST-E1A/His-CtBP binding, 1536-well; stronger effect = lower value. CtBP / adenovirus E1A interaction (AlphaScreen). hit rate 0.49% among 340,000. activity change, % (test concentration not listed)
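GST-E1A and His-tagged CtBP (125 nM each as 5X stock) were preincubated with pin-transferred compound for 2 h at 37 °C in the dark, then glutathione donor and nickel acceptor beads were added for 1 h before AlphaScreen reading.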
Six1-Eya2 blk = qHTS Assay for Inhibitors of the Six1/Eya2 Interaction; AlphaScreen GST-Six1/His-Eya2 binding, biochemical; stronger effect = lower value; activity change, % (concentration not given with the values); AID 651725, 2012; Homeobox protein SIX1 (Homo sapiens) + Protein phosphatase EYA2 (Homo sapiens), …; hit rate 0.56% among 360,000
Target sequence (O00167 whole entry, looked up): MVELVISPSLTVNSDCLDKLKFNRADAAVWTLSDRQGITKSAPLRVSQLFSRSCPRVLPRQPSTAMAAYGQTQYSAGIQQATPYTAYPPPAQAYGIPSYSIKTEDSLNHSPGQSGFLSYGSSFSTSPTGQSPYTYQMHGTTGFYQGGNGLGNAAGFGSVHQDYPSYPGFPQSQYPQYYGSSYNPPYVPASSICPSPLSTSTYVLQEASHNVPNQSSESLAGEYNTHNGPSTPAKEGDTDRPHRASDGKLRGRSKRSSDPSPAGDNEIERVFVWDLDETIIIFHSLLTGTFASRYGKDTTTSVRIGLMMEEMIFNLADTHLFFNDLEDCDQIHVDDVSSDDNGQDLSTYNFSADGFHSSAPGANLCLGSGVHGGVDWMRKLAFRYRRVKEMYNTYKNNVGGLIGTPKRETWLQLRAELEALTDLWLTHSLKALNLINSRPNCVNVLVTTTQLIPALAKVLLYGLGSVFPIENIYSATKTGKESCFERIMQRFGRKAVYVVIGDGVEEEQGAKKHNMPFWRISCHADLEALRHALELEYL
Target sequence (Q15475 whole entry, looked up): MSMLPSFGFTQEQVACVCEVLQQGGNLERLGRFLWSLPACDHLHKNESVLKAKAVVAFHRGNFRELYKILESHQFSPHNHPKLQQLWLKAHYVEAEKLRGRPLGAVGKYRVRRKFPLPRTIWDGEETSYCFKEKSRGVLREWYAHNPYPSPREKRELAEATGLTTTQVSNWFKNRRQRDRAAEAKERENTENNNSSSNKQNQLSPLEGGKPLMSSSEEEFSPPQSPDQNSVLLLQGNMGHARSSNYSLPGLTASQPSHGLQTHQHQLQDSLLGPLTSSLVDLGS
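Compounds are tested against tagged Six1 and Eya2 proteins bridged by glutathione donor and nickel acceptor beads; after a one-hour incubation at 37 °C without light, AlphaScreen emission is recorded.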
Akt phos inh = HTS Assay for Inhibitors of Akt Phophorylation: Primary Screen; hit rate 0.32% among 360,000; Neuro2A IGF-stimulated pAkt S473 HTRF, 20 min; stronger effect = lower value; activity change, % for hits at 50 µM; in the data active = activity change below about -80%; inconclusive = mostly about -51% to -80%
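Neuro2A cells in DMEM with 0.5% FBS, overnight at 37 deg C, given compound at single 50 µM final, then IGF (6 nM final) for 20 min at 37 deg C. Lysed; phospho-Akt Ser473 by HTRF after 24 h, 665/615 ratio.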
CCT chaperon mod = High-Throughput Screening for Modulators of Cytosolic Chaperonin Activity; activity change, % (no concentration beside the values), hits read low; purified chaperonin ATPase assay, HTRF ADP detection, 30 min; AID 651819, 2012; hit rate 0.3% among 360,000; in the data active = activity change below about -30%
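Nucleotide hydrolysis assay: TRiC at 20–40 nM final (set by batch activity) with 10 uM ATP, 30 min at 37 °C, in presence of 76 uM compound. Detection by competitive ADP HTRF, 30 min ambient.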
* hit, by the source's call; i = inactive; u = inconclusive; x = no result given. Hits are enriched below; roughly 1.3% of the tested compounds scored in any of these assays. Rule as the data show it, unless noted: active = activity change below about -65%; inconclusive = mostly about -30% to -63%; inactive = weaker than that. % is scaled to controls: 0 for no effect and ±100 for the full control effect.

SMILES	CtBP-E1A blk	Six1-Eya2 blk	Akt phos inh	CCT chaperon mod
CC(C)[C@H]1CC2C3CC=C4C[C@@H](O)CC[C@]4(C)C3CC[C@]2(C)[C@H]1O (some centres undefined)	3	8	i	-3
O=C(N/N=C/c1c(O)n(Cc2ccc(F)cc2)c(=S)[nH]c1=O)c1ccncc1	-67*	u	i	-1
O=c1[nH]c(=O)n(Cc2ccco2)c(O)c1C=NCc1ccco1	-1	-1	i	-1
O=C1CN=C(c2ccccc2)c2ccccc2N1	10	0	i	-53*
C=CCNC(=O)c1c(N)n(Cc2ccco2)c2nc3ccccc3nc12	-6	-7	-99%*	1
NC(Cc1ccccc1)c1nn[nH]n1 (centres undefined)	-8	-18	i	-2
CCOC(=O)[C@]12Cc3cc(OC)ccc3[C@H]1N(C(C)C)C(=O)c1cc(OC)ccc12	0	18	i	1
C[C@]12CC[C@H](O)CC1=CCC1C2CC[C@@]2(C)C1CC[C@@H]2OCc1ccccc1 (some centres undefined)	3	-7	i	-32*
COC(=O)N(c1ccccc1)P1(=S)OCCO1	9	1	i	0
CCOP(=O)(C#Cc1ccccc1)C(O)c1ccc(Br)cc1 (centres undefined)	-20	-9	i	-1
O=C(N/N=C/c1c(O)n(C2CCCCC2)c(=S)[nH]c1=O)c1ccccc1	-18	-5	i	1
CCOC(=O)[C@]12Cc3c(cc(OC)c(OC)c3OC)[C@H]1N(CCC(=O)OC)C(=O)c1ccccc12	-11	3	i	-1
O=C(N/N=C/c1c(O)n(Cc2ccco2)c(=O)[nH]c1=O)c1ccccc1O	-89*	-87*	i	0
Cc1nc2ccccc2c(=O)n1/N=C/c1cc(Br)cc(Br)c1O	-78*	-66*	i	0
C[C@@H]1CN([C@H](C)CO)C(=O)CCCn2nncc2CO[C@@H]1CN(C)C(=O)Oc1cccc2ccccc12	7	-7	i	2
CCCN1C2CCCC1CC(NC(C)=O)C2 (centres undefined)	7	3	i	-33*
CC(=O)OC1C(O)C2=C3C4(C)C1C(C)(C)C(=O)CC4C3(O)C(OC(C)=O)C1(CC1C)C2=O (centres undefined)	-10	-3	i	0
CCC(=NCCN1CCOCC1)c1c(O)n(-c2ccccc2C)c(=O)[nH]c1=O	2	0	-122%*	-1
COP(=O)(C#Cc1ccccc1)C(O)c1ccc(Br)cc1 (centres undefined)	2	-3	i	-105*
Cc1ccc(C2SCC(=O)Nc3c2c(=O)[nH]n3C2CCOC(C)(C)C2)cc1 (centres undefined)	7	0	i	0
Cc1cccc(-n2c(O)c(/C=C3/C(c4ccccc4)=Nc4ccccc43)c(=O)[nH]c2=O)c1	11	5	i	-44*
CCOc1ccc(N2C(=O)/C(=C/c3ccco3)C(=O)NC2=S)cc1	x	-81*	i	-2
Cc1cccc(C)c1-n1nnnc1C(c1ccnc2ccccc12)N1CCC2(CC1)C(=O)NCN2c1ccccc1 (centres undefined)	-4	-17	i	-1
CCN(CC)C(=O)c1ccc2c(c1)C1C=CCC1C(C(=O)O)N2 (centres undefined)	x	-75*	i	-6
CCCCC(=O)N/N=C/c1c(O)n(CCCC)c(=S)[nH]c1=O	-66*	-74*	i	-5
SMILES	CtBP-E1A blk	Six1-Eya2 blk	Akt phos inh	CCT chaperon mod
O=C(N/N=C/C1C(=O)NC(=S)N(c2ccccc2)C1=O)c1cc(Br)c(O)c(Br)c1 (centres undefined)	-92*	-93*	i	-2
Cc1cc(OCC(=O)N2C[C@H]3C[C@@H](C2)c2cccc(=O)n2C3)c2c(C)c(C)c(=O)oc2c1	-10	-1	i	-59*
COc1cc(O)c2c(c1)/C=C/C[C@H](O)[C@H](O)C(=O)CCC[C@H](C)OC2=O	-4	-2	i	-2
CCOC(=O)N(c1ccccc1)P1(=S)OCCO1	-2	11	-110%*	0
O=C(O)c1cccc2c1NC(c1cccc([N+](=O)[O-])c1)C1CC(Sc3ccccc3[N+](=O)[O-])C(Cl)C21 (centres undefined)	-7	-15	i	-46*
C[C@H]1COc2cccc(N3CCN(C)CC3)c2S(=O)(=O)N1	-3	13	i	-1
CCCCCC(=O)N[C@@H](c1ccccc1)[C@@H](O)C(=O)O[C@H]1C[C@@]2(O)[C@@H](OC(=O)c3ccccc3)C3[C@](C)(C(=O)[C@H](O)C(=C1C)C2(C)C)[C@@H](OC1OCC(O)C(O)C1O)C[C@H]1OC[C@@]31OC(C)=O (some centres undefined)	-22	-90*	i	0
CC(=O)NC1CC2CCCC(C1)N2 (centres undefined)	1	7	i	-1
CN(C)[C@@H]1C(=O)C(C(N)=O)=C(O)[C@@]2(O)C(=O)C3=C(O)c4c(O)cccc4[C@@](C)(O)C3[C@H](O)C12 (some centres undefined)	-67*	-9	i	-2
Clc1ccc(OCC#CCN2CCCC2)cc1	-7	-11	i	-34*
COC1=CC(=O)[C@]2(C=C1OC)OC[C@@H]1Oc3c(ccc4c3C=CC(C)(C)O4)C(=O)[C@@H]12	1	-1	i	-1
COc1c(O)cc2c(c1OC)-c1ccc(SC)c(=O)cc1C(NC(C)=O)CC2 (centres undefined)	-7	5	i	-3
c1ccc2[nH]c(CCN3CCCCC3)nc2c1	-5	8	i	0
CNC(=O)C[C@H]1CC[C@@H]2NC[C@H](O)COC[C@H]2O1	0	-5	i	x
O=c1c2ccccc2nc(CSc2ncnc3nc[nH]c23)n1-c1ccccc1Cl	1	0	i	-3
Cc1ccc(CCN2CC(C(=O)N3CCC4(CC3)OCCO4)CC2=O)cc1 (centres undefined)	2	12	i	-64*
COCCNC(=O)c1c(N)n(Cc2ccco2)c2nc3ccccc3nc12	16	2	i	1
O=C(c1ccco1)c1cn(Cc2ccccc2)c2ccccc12	3	-4	-87%*	-1
CCC(=O)[C@@H](C)[C@@H](O)[C@H](C)C[C@@H](C)C1OC(=O)C[C@@]2(O)CC=C(C)C(O2)C(C)=CCCC[C@H](O[C@H]2C[C@@H](OC(N)=O)[C@H](O)[C@@H](C)O2)C=C[C@H](C)C[C@H]1C (some centres undefined)	-12	-13	i	0
CCOP(=O)(OCC)C(CC)N1CCOCC1 (centres undefined)	2	0	-118%*	3
COc1ccc(C2SCC(=O)Nc3c2c(=O)[nH]n3C2CCCCC2)cc1 (centres undefined)	-2	1	-105%*	0
CCOC(=O)C1CCN(/C=C2/C(=O)NC(=S)N(c3cccc(OC)c3)C2=O)CC1	x	5	i	-42*
COc1ccc(-c2cc(=NCCCCCC(=O)O)c3cc(C)ccc3o2)cc1	-90*	-83*	i	-5
